The sample as a whole holds a higher share of the strongest signals than the screen did.
How the values were obtained:
Test in all cases: glycan array binding signal (z-score within array); higher = stronger binding
Settings in all cases: glycan notation: IUPAC condensed, linker removed
Fuc(a1-2)Gal = molecular target: Fuc(a1-2)Gal
Outline: (§1)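 The Consortium for Functional Glycomics database supplied 3228 glycan arrays, of which those lacking an available protein sequence were dropped. The binding signal, a within-array Z-score, was averaged across arrays of the same protein sequence and across linkers. Negative scores can be read as non-binding.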

[1] = molecular target: Fuc(a1-2)Gal(b1-4)GlcNAc(b1-2)Man(a1-3)[Fuc(a1-2)Gal(b1-4)GlcNAc(b1-2)Man(a1-6)]Man(b1-4)GlcNAc(b1-4)GlcNAc
Outline: as §1

[2] = molecular target: Fuc(a1-2)Gal6S(b1-3)GlcNAc
Outline: as §1

[3] = molecular target: Fuc(a1-2)[Gal(a1-3)]Gal(b1-3)GalNAc
Outline: as §1

[4] = molecular target: Fuc(a1-2)[Gal(a1-3)]Gal(b1-3)GalNAc(b1-3)Gal(a1-4)Gal(b1-4)Glc
Outline: as §1

[5] = molecular target: Fuc(a1-2)[GalNAc(a1-3)]Gal(b1-3)GalNAc(b1-3)Gal(a1-4)Gal(b1-4)Glc
Outline: as §1

[6] = molecular target: Fuc(a1-2)[GalNAc(a1-3)]Gal(b1-4)GlcNAc(b1-3)Gal(b1-4)GlcNAc(b1-3)Gal(b1-4)GlcNAc
Outline: as §1

[7] = molecular target: Fuc(a1-3)[Gal(b1-4)]GlcNAc(b1-2)Man(a1-3)[Fuc(a1-3)[Gal(b1-4)]GlcNAc(b1-2)Man(a1-6)]Man(b1-4)GlcNAc(b1-4)[Fuc(a1-6)]GlcNAc
Outline: as §1

[8] = molecular target: Fuc(a1-3)[Gal(b1-4)]GlcNAc(b1-3)GalNAc
Outline: as §1

[9] = molecular target: Gal(a1-3)Gal(b1-3)GlcNAc(b1-3)GalNAc
Outline: as §1

[10] = molecular target: Gal(a1-3)Gal(b1-3)[Fuc(a1-4)]GlcNAc(b1-2)Man(a1-3)[Gal(a1-3)Gal(b1-3)[Fuc(a1-4)]GlcNAc(b1-2)Man(a1-6)]Man(b1-4)GlcNAc(b1-4)GlcNAc
Outline: as §1

[11] = molecular target: Gal(a1-3)Gal(b1-4)GlcNAc(b1-6)GalNAc
Outline: as §1

[12] = molecular target: Gal(b1-3)GlcNAc(b1-3)Gal(b1-3)GlcNAc
Outline: as §1

[13] = molecular target: Gal(b1-3)GlcNAc(b1-3)Gal(b1-4)GlcNAc
Outline: as §1

[14] = molecular target: Gal(b1-3)GlcNAc(b1-3)Gal(b1-4)GlcNAc(b1-2)[Gal(b1-3)GlcNAc(b1-3)Gal(b1-4)GlcNAc(b1-6)]Man(a1-6)[Gal(b1-3)GlcNAc(b1-3)Gal(b1-4)GlcNAc(b1-2)Man(a1-3)]Man(b1-4)GlcNAc(b1-4)[Fuc(a1-6)]GlcNAc
Outline: as §1

[15] = molecular target: Gal(b1-3)GlcNAc(b1-3)Gal(b1-4)GlcNAc(b1-3)Gal(b1-4)GlcNAc(b1-2)[Gal(b1-3)GlcNAc(b1-3)Gal(b1-4)GlcNAc(b1-3)Gal(b1-4)GlcNAc(b1-6)]Man(a1-6)[Gal(b1-3)GlcNAc(b1-3)Gal(b1-4)GlcNAc(b1-3)Gal(b1-4)GlcNAc(b1-2)Man(a1-3)]Man(b1-4)GlcNAc(b1-4)[Fuc(a1-6)]GlcNAc
Outline: as §1

[16] = molecular target: Gal(b1-3)GlcNAc(b1-3)Gal(b1-4)GlcNAc(b1-6)[Gal(b1-3)GlcNAc(b1-3)]Gal(b1-4)Glc
Outline: as §1

[17] = molecular target: Gal(b1-3)[Neu5Ac(b2-6)]GalNAc
Outline: as §1

[18] = molecular target: Gal(b1-4)GlcNAc(b1-2)Man(a1-3)Man(b1-4)GlcNAc(b1-4)GlcNAc
Outline: as §1

[19] = molecular target: Gal(b1-4)GlcNAc(b1-2)[Gal(b1-4)GlcNAc(b1-4)]Man(a1-3)[GlcNAc(b1-4)][Gal(b1-4)GlcNAc(b1-2)[Gal(b1-4)GlcNAc(b1-6)]Man(a1-6)]Man(b1-4)GlcNAc(b1-4)GlcNAc
Outline: as §1

[20] = molecular target: Gal(b1-4)GlcNAc(b1-3)Gal(b1-4)GlcNAc(b1-2)Man(a1-3)[Gal(b1-4)GlcNAc(b1-3)Gal(b1-4)GlcNAc(b1-2)Man(a1-6)]Man(b1-4)GlcNAc(b1-4)[Fuc(a1-6)]GlcNAc
Outline: as §1

[21] = molecular target: Gal(b1-4)GlcNAc(b1-3)Gal(b1-4)GlcNAc(b1-2)[Gal(b1-4)GlcNAc(b1-3)Gal(b1-4)GlcNAc(b1-6)]Man(a1-6)[Gal(b1-4)GlcNAc(b1-3)Gal(b1-4)GlcNAc(b1-2)Man(a1-3)]Man(b1-4)GlcNAc(b1-4)GlcNAc
Outline: as §1

[22] = molecular target: Gal(b1-4)GlcNAc(b1-3)Gal(b1-4)GlcNAc(b1-2)[Gal(b1-4)GlcNAc(b1-3)Gal(b1-4)GlcNAc(b1-6)]Man(a1-6)[Gal(b1-4)GlcNAc(b1-3)Gal(b1-4)GlcNAc(b1-2)Man(a1-3)]Man(b1-4)GlcNAc(b1-4)[Fuc(a1-6)]GlcNAc
Outline: as §1

[23] = molecular target: Gal(b1-4)GlcNAc(b1-6)Gal(b1-4)GlcNAc
Outline: as §1

[24] = molecular target: Gal(b1-4)GlcNAc(b1-6)[Gal(b1-4)GlcNAc(b1-3)]GalNAc
Outline: as §1

[25] = molecular target: Gal3S(b1-4)[Fuc(a1-3)]Glc6S
Outline: as §1

[26] = molecular target: Gal3S(b1-4)[Fuc(a1-3)]GlcNAc6S
Outline: as §1

Gal6S(b1-3)GlcNAc6S = molecular target: Gal6S(b1-3)GlcNAc6S
Outline: as §1

[27] = molecular target: GalNAc(a1-3)GalNAc(b1-3)Gal(a1-4)Gal(b1-4)GlcNAc
Outline: as §1

[28] = molecular target: Glc(a1-6)Glc(a1-6)Glc(a1-6)Glc
Outline: as §1

B1: LlpA (Burkholderia cenocepacia) (protein)
chain: MGSSHHHHHHSSGLVPRGSHKILGSNETLSAGNVVYSDNGQYHLAMQTDGNLVVYGPTGAVWQSQTSGSGGNRAVMQGDGNLVIYRADNTAAWSSKTAHPGAFLAVQDDGNVVIYWPRPAWASNTSDPATQQSAESKYLASGSTMSAGQTVTVAQYMLVFQADGNLVLYKNGGNPIWSTGTQGKGATYAVMQSDGNFVIYAGSTALWSTKTNGANGAQLVLQSDGNLVIYAPTAAWSTKFGLVTAPTSTSTSNNGPGSGICVGVCPPHPLNGNPFSPVGVGTTGLGFPTPGYPGAAF
In the case of B1, the “glycan array binding signal (z-score)” value (Fuc(a1-2)Gal) is reported as 1.82, the “glycan array binding signal (z-score)” value [1] is reported as -0.314 and the “glycan array binding signal (z-score)” value [2] is reported as 0.167. The “glycan array binding signal (z-score)” value [3] was 0.017, the “glycan array binding signal (z-score)” value [4] was -0.361 and the “glycan array binding signal (z-score)” value [5] was -0.271. For the same binder, the “glycan array binding signal (z-score)” value [6] was 1.26, the “glycan array binding signal (z-score)” value [7] was 2.08 and the “glycan array binding signal (z-score)” value [8] was 0.159. The “glycan array binding signal (z-score)” value [9] was -1.16, the “glycan array binding signal (z-score)” value [10] was 1.1 and the “glycan array binding signal (z-score)” value [11] was 0.692. The “glycan array binding signal (z-score)” value [12] was -0.418, the “glycan array binding signal (z-score)” value [13] was -0.526 and the “glycan array binding signal (z-score)” value [14] was 1.84. The “glycan array binding signal (z-score)” value [15] was 0.703, the “glycan array binding signal (z-score)” value [16] was 1.7 and the “glycan array binding signal (z-score)” value [17] was -0.687. For the same binder, the “glycan array binding signal (z-score)” value [18] was 1.84, the “glycan array binding signal (z-score)” value [19] was 0.349 and the “glycan array binding signal (z-score)” value [20] was 2.46. The “glycan array binding signal (z-score)” value [21] was 0.339, the “glycan array binding signal (z-score)” value [22] was 1.91 and the “glycan array binding signal (z-score)” value [23] was -0.14. For the same binder, the “glycan array binding signal (z-score)” value [24] was 1.6, the “glycan array binding signal (z-score)” value [25] was 1.83 and the “glycan array binding signal (z-score)” value [26] was 0.427. The “glycan array binding signal (z-score)” value (Gal6S(b1-3)GlcNAc6S) was -0.227, the “glycan array binding signal (z-score)” value [27] was -0.419 and the “glycan array binding signal (z-score)” value [28] was 0.011.

From the supplement of paper PMC8728848
